Assay results taken from PubChem BioAssay (NCI).
Compounds without any hit were thinned out: in the full panel of roughly 79,000, 15% have a hit. Calls of active or inactive are those of the source. Rule as the data show it: active = growth inhibition above about 70%; inactive = the rest.

Key:
[1] = NCI Yeast Anticancer Drug Screen. Data for the rad52 strain (AID 147);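 also: 0% = growth of vehicle-treated control cultures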; details: S. cerevisiae rad52 mutant growth inhibition, hits give high values
Method in brief: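 Measured: yeast growth inhibition. System: strain with a defined DNA damage repair alteration. Reference: vehicle-treated control cultures.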

[2] = NCI Yeast Anticancer Drug Screen. Data for the wt1 strain (AID 149);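 also: 0% = growth of vehicle-treated wt1 cultures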; details: S. cerevisiae wt1 strain (SPY 50644) growth inhibition, hits give high values
Method in brief: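 wt1 yeast, compound-treated; % growth inhibition vs vehicle control.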

[3] = NCI Yeast Anticancer Drug Screen. Data for the rad50EPP+ strain (AID 151);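 also: 0% = growth of vehicle-treated control cultures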; details: S. cerevisiae rad50 mutant strain, hits give high values
Method in brief: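 One strain with a rad50 alteration (rad50EPP+) was compound-treated, its growth then compared to that of vehicle controls.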

[4] = NCI Yeast Anticancer Drug Screen. Data for the rad50 strain (AID 155);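 also: 0% = growth of vehicle-only cultures of the same strain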; details: S. cerevisiae rad50 strain growth inhibition, hits give high values
Method in brief: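 Genetically altered yeast (DNA repair pathway); compound treatment; growth inhibition vs vehicle ctrl.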

[5] = NCI Yeast Anticancer Drug Screen. Data for the mec2-1 strain (AID 157); details: S. cerevisiae mec2-1 strain, hits give high values
Method in brief: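 Test agents were screened against the mec2-1 yeast strain, with defined DNA repair or cell cycle alteration. Growth was scored as inhibition against vehicle-only controls.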

[6] = NCI Yeast Anticancer Drug Screen. Data for the rad14 strain (AID 159);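 also: 0% = growth of vehicle-treated control cultures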; details: S. cerevisiae rad14 strain growth inhibition, hits give high values
Method in brief: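 Test compounds were applied to a repair-deficient yeast strain. Its growth was then compared with that of cultures given vehicle alone, and inhibition was expressed relative to those controls.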

[7] = NCI Yeast Anticancer Drug Screen. Data for the sgs1 mgt1 strain (AID 161);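 also: 0% = growth of cultures given vehicle only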; details: S. cerevisiae sgs1 mgt1 strain, hits give high values
Method in brief: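 Inhibition of yeast growth, normalised to vehicle-treated controls, is reported for a strain bearing genetic alterations in DNA damage repair.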

[8] = NCI Yeast Anticancer Drug Screen. Data for the CLN2oe strain (AID 163);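 also: 0% = growth of vehicle-only control cultures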; details: S. cerevisiae CLN2oe strain, hits give high values
Method in brief: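 Here, growth inhibition in a cell-cycle-altered yeast strain after compound exposure was quantified against vehicle control growth.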

[9] = NCI Yeast Anticancer Drug Screen. Data for the cln2 rad14 strain (AID 165);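 also: 0% = growth equal to vehicle treated cultures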; details: S. cerevisiae cln2 rad14 strain, hits give high values
Method in brief: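 Growth of compound-exposed yeast (cln2 rad14 genotype) measured and expressed as inhibition relative to vehicle.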

[10] = NCI Yeast Anticancer Drug Screen. Data for the bub3 strain (AID 167); details: S. cerevisiae bub3 mutant strain, hits give high values
Method in brief: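 Yeast carrying a defined mutation is treated with each compound, and growth is compared with that of vehicle-exposed cells to give inhibition.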

[11] = NCI Yeast Anticancer Drug Screen. Data for the wt2 strain (AID 169);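 also: 0% = growth of vehicle-treated yeast cultures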; details: S. cerevisiae wt2 strain growth inhibition, hits give high values
Method in brief: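 Genetically defined yeast strains from a DNA-repair/cell-cycle panel were used. Compound-exposed yeast growth was measured, and the inhibition was calculated relative to vehicle treatment.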

[12] = NCI Yeast Anticancer Drug Screen. Data for the mlh1 strain (AID 171);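 also: 0% = growth of vehicle-treated control cultures of the same strain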; details: S. cerevisiae mlh1 strain growth inhibition, hits give high values
Method in brief: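 Here the genetically defined yeast mutant is grown with each compound, and the extent to which its growth falls below that of vehicle-exposed cells is reported.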

[13] = NCI Yeast Anticancer Drug Screen. Data for the mlh1 rad18 strain (AID 175); details: S. cerevisiae mlh1 rad18 strain growth inhibition, hits give high values
Method in brief: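 In this whole-cell yeast screen, a strain with altered DNA damage repair is challenged with compound, and its growth is measured against matched vehicle-treated controls.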

[14] = NCI Yeast Anticancer Drug Screen. Data for the rad18 strain (AID 177); details: S. cerevisiae rad18 mutant growth inhibition, hits give high values
Method in brief: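 Screen uses a yeast strain with a defined lesion in DNA damage repair; compound effect is read as loss of growth compared to untreated vehicle cultures.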

[15] = NCI Yeast Anticancer Drug Screen. Data for the sgs1 strain (AID 173);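 also: 0% = growth of vehicle-only control cultures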; details: S. cerevisiae sgs1 mutant, hits give high values
Method in brief: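 Relative growth inhibition, referenced to vehicle, was determined in a yeast strain with a defined alteration affecting DNA damage repair or cell cycle control after compound exposure.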

[16] = at 5.0 µM (retest, dose inferred, filed as 0.5)
[17] = at 50.0 µM (retest, dose inferred, filed as 5.0)

Measured: growth inhibition

CC(=O)OCC1OC(O[C@H]2C=C[C@@H](C(=O)OCc3ccccc3)n3c(=O)n(-c4ccccc4)c(=O)n32)C(OC(C)=O)C(OC(C)=O)C1OC(C)=O (stereo partly specified)
active: [1]; at 100.0 µM 77% | [4]; [17] 72% | [5]; [17] 71% | [7]; [17] 78% | [7]; at 50.0 µM 71% | [8]; at 100.0 µM 82% | [10]; [17] 80% | [10]; at 50.0 µM 75.1% | [10]; at 100.0 µM 76% | [11]; at 33.0 µM 98% | [11]; at 100.0 µM 97% | [12]; at 100.0 µM 70% | [13]; [16] 70% | [13]; [17] 93% | [14]; at 100.0 µM 76%
inactive: [1]; at 1.2 µM 22% | [1]; at 3.7 µM 24% | [1]; at 11.0 µM 14% | [1]; at 33.0 µM 63% | [2]; at 1.2 µM -11% | [2]; at 3.7 µM 2% | [2]; at 11.0 µM -3% | [2]; at 33.0 µM 21% | [2]; at 100.0 µM 29% | [3]; at 1.2 µM -9% | [3]; at 3.7 µM 3% | [3]; at 11.0 µM 2% | [3]; at 33.0 µM 16% | [3]; at 100.0 µM 18% | [4]; at 1.2 µM -14% | [4]; at 3.7 µM 10% | [4]; [16] 39% | [4]; at 11.0 µM 0% | [4]; at 33.0 µM 50% | [4]; at 50.0 µM 59% | [4]; at 100.0 µM 67% | [5]; at 1.2 µM 2% | [5]; at 3.7 µM 9% | [5]; [16] 23% | [5]; at 11.0 µM -8% | [5]; at 33.0 µM 36% | [5]; at 50.0 µM 57% | [5]; at 100.0 µM 59% | [6]; at 1.2 µM -15% | [6]; at 3.7 µM 8% | [6]; at 11.0 µM -8% | [6]; at 33.0 µM 8% | [6]; at 100.0 µM 20% | [7]; [16] 29% | [8]; at 1.2 µM 10% | [8]; at 3.7 µM 22% | [8]; at 11.0 µM 24% | [8]; at 33.0 µM 58% | [9]; [16] 13% | [9]; [17] 33% | [9]; at 50.0 µM 53.6% | [10]; at 1.2 µM -30% | [10]; at 3.7 µM -18% | [10]; [16] 28% | [10]; at 11.0 µM -27% | [10]; at 33.0 µM 24% | [11]; at 1.2 µM -36% | [11]; at 3.7 µM -18% | [11]; at 11.0 µM 19% | [12]; at 1.2 µM -17% | [12]; at 3.7 µM -2% | [12]; at 11.0 µM -23% | [12]; at 33.0 µM 39% | [13]; at 50.0 µM 28.9% | [14]; at 1.2 µM -6% | [14]; at 3.7 µM 3% | [14]; at 11.0 µM 7% | [14]; at 33.0 µM 59%

OCCNCCOc1ccc(/C(=C(/Cl)c2ccccc2)c2ccccc2)cc1
inactive: [1]; at 1.2 µM -38% | [1]; at 3.7 µM -36% | [1]; at 11.0 µM -20% | [2]; at 1.2 µM -25% | [2]; at 3.7 µM -26% | [2]; at 11.0 µM -3% | [3]; at 1.2 µM -34% | [3]; at 3.7 µM -28% | [3]; at 11.0 µM -56% | [4]; at 1.2 µM 12% | [4]; at 3.7 µM 1% | [4]; [16] 40% | [4]; at 11.0 µM 29% | [5]; at 1.2 µM -28% | [5]; at 3.7 µM -32% | [5]; [16] 3% | [5]; at 11.0 µM -2% | [6]; at 1.2 µM -9% | [6]; at 3.7 µM -8% | [7]; [16] 36% | [8]; at 1.2 µM -13% | [8]; at 3.7 µM 0% | [8]; at 11.0 µM 25% | [9]; [16] 59% | [10]; at 1.2 µM -8% | [10]; at 3.7 µM -5% | [10]; [16] 32% | [10]; at 11.0 µM 13% | [11]; at 1.2 µM -47% | [11]; at 3.7 µM -48% | [11]; at 11.0 µM -6% | [12]; at 1.2 µM 7% | [12]; at 3.7 µM 12% | [12]; at 11.0 µM 67% | [15]; at 1.2 µM -15% | [15]; at 3.7 µM -23% | [15]; at 11.0 µM 32% | [13]; [16] 43% | [14]; at 1.2 µM -8% | [14]; at 3.7 µM -6% | [14]; at 11.0 µM 24%
active: [1]; at 33.0 µM 98% | [1]; at 100.0 µM 97% | [2]; at 33.0 µM 98% | [2]; at 100.0 µM 97% | [3]; at 33.0 µM 70% | [3]; at 100.0 µM 98% | [4]; at 33.0 µM 98% | [4]; [17] 98% | [4]; at 50.0 µM 87.1% | [4]; at 100.0 µM 97% | [5]; at 33.0 µM 98% | [5]; [17] 99% | [5]; at 50.0 µM 94.3% | [5]; at 100.0 µM 97% | [6]; at 11.0 µM 76% | [6]; at 33.0 µM 98% | [6]; at 100.0 µM 97% | [7]; [17] 98% | [7]; at 50.0 µM 93.8% | [8]; at 33.0 µM 99% | [8]; at 100.0 µM 98% | [9]; [17] 98% | [9]; at 50.0 µM 93.2% | [10]; at 33.0 µM 99% | [10]; [17] 99% | [10]; at 50.0 µM 92.7% | [10]; at 100.0 µM 97% | [11]; at 33.0 µM 98% | [11]; at 100.0 µM 97% | [12]; at 33.0 µM 98% | [12]; at 100.0 µM 98% | [15]; at 33.0 µM 98% | [15]; at 100.0 µM 98% | [13]; [17] 99% | [13]; at 50.0 µM 90% | [14]; at 33.0 µM 98% | [14]; at 100.0 µM 98%

CC(C)c1[nH]nc(C(N)=O)c1N=NN(C)C
active: [1]; at 33.0 µM 87% | [1]; at 100.0 µM 95% | [3]; at 33.0 µM 73% | [3]; at 100.0 µM 91% | [4]; at 33.0 µM 81% | [4]; [17] 83% | [4]; at 50.0 µM 91.5% | [4]; at 100.0 µM 93%
inactive: [1]; at 1.2 µM 3% | [1]; at 3.7 µM 4% | [1]; at 11.0 µM 40% | [2]; at 1.2 µM -5% | [2]; at 3.7 µM -4% | [2]; at 11.0 µM -8% | [2]; at 33.0 µM -7% | [2]; at 100.0 µM -1% | [3]; at 1.2 µM -1% | [3]; at 3.7 µM 15% | [3]; at 11.0 µM 37% | [4]; at 1.2 µM -5% | [4]; at 3.7 µM 3% | [4]; [16] -90% | [4]; at 11.0 µM 33% | [5]; at 1.2 µM 1% | [5]; at 3.7 µM -1% | [5]; [16] -46% | [5]; at 11.0 µM -10% | [5]; at 33.0 µM 4% | [5]; [17] -16% | [5]; at 50.0 µM 24.4%
